The results in this text go back to the supplement of paper PMC6555819.

This experiment concerns VDR:RXRa (NR concentration 270 nM, RXRa partner concentration 90 nM). The experiment in a line: PBM binding z-score (relative to random genomic background probes); higher = stronger binding; sequences stand for … in GC…GCGATTGACAGCGTAGAATGAAGG
The procedure:
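Protein-binding microarray (Agilent 4x180K custom design, double-stranded 60-nt probes: 5' GC cap, 34-nt variable region, 24-nt constant primer region; full probe sequence given). Purified or IVT nuclear receptor:RXRα heterodimers (3:1 NR:RXRα, mostly 270:90 nM) or homodimers were incubated for 1 h in PBS with 2% milk and no ligand, then detected with Alexa488 antibodies. Fluorescence from o1-orientation probes (~5 replicates averaged) was converted to z-scores against 500 random hg19 background probes. Variable regions are seed direct-repeat (DR0–DR5) sites, all their single-nucleotide variants and half-site ablations.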
On to GCTAGCAGGCCCTTTGGGTCACTCAATGACGGGC, for which the PBM binding z-score was -0.206.

Take CCTATTAGTTGACCATATGGGCAACCGAAGCTCG: the PBM binding z-score was determined as 0.234.

The sequence CGAACTAGGTCATTGACAGGTCAGTGAATAGTAA came in with a PBM binding z-score of 3.9.

Regarding AGAATGAGGTGAAGATCAGGGAAACAGAATACAT, the PBM binding z-score was 0.178.

In turn, TCTATTAGTTGTTTAGGGCAACCGAAACAGCGGA gave a PBM binding z-score of 0.707.

Consider TAGCCTAGGTCATTGGGCCAGTTTAGTACGCATC, for which the PBM binding z-score is 2.37.

GATACAGGGACAAGGCCAGAGTACGCGTATTGAT: the PBM binding z-score was -0.523.

CCTATTAGTTGACCATAAGGGCAAGCGAAGCTCG: the PBM binding z-score is 0.92.

Consider ATCTCTAGGTAAAAGATCAGTGAATCCCGAGGAT, for which the PBM binding z-score was -0.291.

GATATTAGTTGAAAGGGCAACCGAATGATTCTCG: the PBM binding z-score is 0.661.

TGAATGAGGCTAAAGATCAGGGAACGTGGCGTCG: the PBM binding z-score is -0.503.

With TTACCAAGGTGAGCTGAGGTCGTTGAGCCAACTC, the PBM binding z-score was 4.29.

Turning to CAAACTGGGTCACCGGAAGGTCAAAGTCCGCATG, the PBM binding z-score was determined as 5.93.

For CGAACTAGGTCCAGGACAGTGAATCTCCGCACGC, the PBM binding z-score was -0.573.

On to CTTCAAAGTTCAAGGTAACGTAACAGAAAGCAGC, for which the PBM binding z-score came to 3.51.

CCTACTGGGCCAGCAGGTCATTGATATCAACGTT showed a PBM binding z-score of 1.26.

With GCAGACAGGTGGAACGCAGGTAACTCAGGGTGGC, the PBM binding z-score was -0.675.

The sequence ACTATTAGTTGACTTAGGGCCACCGATACGACGC came in with a PBM binding z-score of 0.067.

In the case of AGAATGAGGTTAGTAAGATCAGGGAATTGCGGTC, the PBM binding z-score stood at 0.837.

In the case of TATACAGGGTCAAAGCCCAGAGTACGAATGTCGA, the PBM binding z-score stood at 4.41.

On to TCACATAGGTAAACAGGTGAAAGTCCGTAAGTTA, for which the PBM binding z-score is 0.849.

Turning to TCGAGTAGCTTAGGGGCATTCAGAATGGCGTCGA, the PBM binding z-score is -0.202.

Turning to GCGACTCGGGCATCAGCAGGTTACCATAACTTAA, the PBM binding z-score was -0.42.

GCAGACAGGTGAAACGCAGGTAACTCTGGGTGGC: the PBM binding z-score was -0.545.

With CCTACTGGGCCAAGGTGATTGATCAGTCAAAGCA, the PBM binding z-score was -0.746.

CGTCCAAGGTCAGTGCTAGGTCAGTGAAAGCATT came in with a PBM binding z-score of 3.71.

TCATATAGATAAAGGTGAAAGTCGAACGATATGA displayed a PBM binding z-score of 0.945.

Sequence ACTAGCAGGCCAAGCTTGGGTCACTCAAACAAAG came in with a PBM binding z-score of 0.122.

ACTTACGGGTCAACGAGGTTATAGCACGCGTATA showed a PBM binding z-score of 7.63.

As for AGAACGAGGGCACGCTGAATTGATAGCAGAGTAG, the PBM binding z-score turned out to be 0.557.

TCATATACGTAAACAGGTGAAAGTCCGTAAGTTA gave a PBM binding z-score of 1.38.

CCTATTCGTTGACCATAAGGGCAACCGAAGCTCG showed a PBM binding z-score of 0.983.

As to CCTACTGGGCCATGAGGTCATTGATATCAACGTT, the PBM binding z-score was 4.43.

Regarding AGAATGAGGCTATACGTAGATCAGGGAAGAAAGT, the PBM binding z-score is -0.45.

TCTGCTAGGTCAGATGGTCAGCTAACGAGCTGCC registered a PBM binding z-score of 0.133.

TCATGTAGGTAAACAGGTGAAAGTCCGTAAGTTA returned a PBM binding z-score of 0.613.

Turning to CCTCGGAGGACAGAAGGACAGAGCTGTCCGCTTT, the PBM binding z-score is -0.413.

On to AGTCAAAGTTCAACTAGGTAACGTAAGATATGCT, for which the PBM binding z-score was found to be 4.61.

AGAACGAGGACACGCTGAGTTGATAGCAGAGTAG registered a PBM binding z-score of 0.161.

For TGAATGAGCTTAAAGATCAGGGAACGTGGCGTCG, the PBM binding z-score is -0.548.
